From PubChem
Giardia FBPA inh: inhibitors of Giardia lamblia fructose-1,6-bisphosphate aldolase; purified Giardia FBPA; A8B2U2; actives 0.71% (n = 290,000); Potency, µM (doses to about 59.6 µM), most hits filed as inhibitors; further: nearly all actives have a fitted effect of over 55% in size
Target sequence (A8B2U2 whole entry, looked up): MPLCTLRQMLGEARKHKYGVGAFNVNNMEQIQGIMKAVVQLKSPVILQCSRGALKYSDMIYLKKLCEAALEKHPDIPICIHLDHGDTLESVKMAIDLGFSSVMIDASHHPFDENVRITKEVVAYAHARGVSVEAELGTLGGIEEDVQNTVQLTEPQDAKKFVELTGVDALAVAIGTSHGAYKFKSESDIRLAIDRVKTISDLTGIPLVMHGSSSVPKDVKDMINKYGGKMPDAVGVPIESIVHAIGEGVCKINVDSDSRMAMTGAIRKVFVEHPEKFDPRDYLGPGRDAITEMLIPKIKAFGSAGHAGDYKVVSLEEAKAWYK
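40 nM FBPA preincubated 10 min at RT with compound (up to 57.5 uM final), then substrate plus GAPDH/TPI/NAD/arsenate coupling and diaphorase/resazurin added. Fluorescence read after 20 min at RT, 525/598 nm.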
Vaccinia Venus: vaccinia inhibition (Venus reporter). actives 0.46% (n = 330,000). Vaccinia virus Venus reporter expression, fluorescence. Potency, µM (series often up to 36.5 µM), usual class: inhibitors; calls by dose curve; tested in A549 cells; further: nearly all actives have a fitted effect of over 30% in size
HCMV antiviral: human cytomegalovirus inhibition. HFF cells, HCMV-luciferase reporter, 72 h; stronger effect = lower value. activity change, negative = inhibition, % at 57.5 µM. actives 4.5% (n = 410,000); in the data active means activity change below about -60%; inconclusive means no clear call, values can overlap the other calls; inactive means above about -39%
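After 16 h attachment at 37C, HFF cells received test compound and HCMV-luciferase (1 PFU/cell); reporter luminescence read 72 h later, data normalized against buffer-only and known inhibitor Salinomycin.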
VACV mCherry inh: vaccinia inhibition (mCherry reporter); Vaccinia virus mCherry reporter infection, fluorescence; Potency, µM (highest dose often 36.5 µM), most hits filed as inhibitors; actives 0.63% (n = 310,000); calls by dose curve; tested in A549 cells; further: nearly all actives have a fitted effect of over 35% in size
HCV inh: inhibitors of hepatitis C virus infection | Huh7.5.1 HCVcc-Cre infection, luciferase reporter, 44 h | Potency, µM (series often up to 41.8 µM), usual class: inhibitors | actives 3.4% (n = 340,000) | AID 651820
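1,000 cells/well; 4 h culture; + compound; + HCVcc-Cre (~0.5 moi); 44 h; luciferase substrate, RT 15 min; read 15 sec.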
FMDV antiviral: foot and mouth disease virus antiviral activity | Potency, µM (series often up to 57.9 µM), most hits filed as inhibitors | FMDV antiviral cell-based qHTS | AID 1159524 | actives 1.2% (n = 410,000); calls by dose curve; tested in HEK293T cells; further: read-out not given here; nearly all actives have a fitted effect of over 45% in size
Each line names hits and unclear results; the compound was inactive in the other large screens. In the library only some 7.5% were active in any assay of this set; here they are far more common. Unless noted, the call rests on the fitted dose curve; in most records, active means well fitted curve in the direction sought with a large enough effect; inconclusive means small, poorly fitted or top-dose-only effect, or another doubt; inactive means no such curve, though single readings can be large; an effect the other way counts as inactive or inconclusive.

Cc1cccc(-n2c(SCC(=O)N3CC(=O)Nc4ccccc43)nc3ccccc3c2=O)c1C	HCMV antiviral -64, HCV inh inconclusive, FMDV antiviral inconclusive
C=C1C[C@@]2(C)CCCC3=CC(=O)C=C[C@@]32c2ccc(OC)c(OC)c21	none (no result: Giardia FBPA inh, Vaccinia Venus, VACV mCherry inh, HCV inh, FMDV antiviral)
CCC(C)Cn1c(/C=C/c2ccccc2)nc2ccccc21 (stereo not given)	none (no result: Giardia FBPA inh, HCV inh)
O=C(CN(CC1CCCO1)C(=O)c1nsc(Cl)c1Cl)NC1CCCC1 (stereo not given)	HCMV antiviral -66 (no result: Vaccinia Venus, VACV mCherry inh)
CN1CCN(C(=O)CCN2C(=O)/C(=C\c3ccc(Cl)cc3)SC2=S)CC1	none (no result: Giardia FBPA inh, Vaccinia Venus, HCMV antiviral, VACV mCherry inh)
O=C(Nc1cccc(Cl)c1)c1c(NC(=O)C(F)(F)F)sc2c1CCCC2	Vaccinia Venus inconclusive, HCMV antiviral -105, VACV mCherry inh 13µM, FMDV antiviral inconclusive (no result: Giardia FBPA inh, HCV inh)
O=[N+]([O-])c1c(NCCCO)cc(N2CCCCCC2)c2nonc12	VACV mCherry inh inconclusive
COc1ccccc1CN1CCN(C(=O)c2ccco2)CC1	Giardia FBPA inh inconclusive
COc1cc(NC(=O)Cn2cnc(S(=O)(=O)N3CCOCC3)c2)cc(OC)c1OC	none (no result: Giardia FBPA inh)
COc1ccc(-c2csc(NC(=O)CN3C(=O)C4CC=CCC4C3=O)n2)cc1OC (stereo not given)	HCMV antiviral -111, HCV inh inconclusive, FMDV antiviral inconclusive (no result: Giardia FBPA inh, Vaccinia Venus, VACV mCherry inh)
COc1ccccc1C(=O)Nc1ncc2c(n1)CC(c1ccco1)CC2=O (stereo not given)	HCMV antiviral -84, HCV inh inconclusive (no result: FMDV antiviral)
CCc1nnc(NC(=O)[C@@H](NC(=O)c2cccc(S(=O)(=O)N(CC)CC)c2)C(C)C)s1	none (no result: Vaccinia Venus, VACV mCherry inh)
COc1ccccc1C1CC(=O)NC(C)=C1C(=O)OC(C)C (stereo not given)	none
CCOC(=O)CCN(C(=S)Nc1ccccc1)C1CCCCC1	none (no result: Giardia FBPA inh)
O=C(C1CCCN(Cc2ccccc2F)C1)N1CCCC1 (stereo not given)	none (no result: Vaccinia Venus, VACV mCherry inh)
CCOC(=O)c1sc(N2C(=O)c3oc4cc(C)c(C)cc4c(=O)c3C2c2ccc(C)cc2)nc1C (stereo not given)	HCMV antiviral -111.2 (no result: Giardia FBPA inh, HCV inh)
C(=C\c1ccc2ccccc2n1)/c1ccccc1	Giardia FBPA inh inconclusive, Vaccinia Venus inconclusive, VACV mCherry inh 5µM
C[N+]1(C)[C@@H]2CC[C@H]1CC(OC(=O)C(c1ccccc1)c1ccccc1)C2 (stereo not given in full)	none (no result: Vaccinia Venus, VACV mCherry inh)
C[C@]12c3[nH]c4ccc(Cl)cc4c3CCN1C(=O)[C@@H](CC(=O)NCc1cccc(C(F)(F)F)c1)C[C@@H]2C(=O)N1CCOCC1	Vaccinia Venus inconclusive, HCV inh 7.1µM (no result: Giardia FBPA inh)
O=C(c1ccc2c(=O)n3c(nc2c1)CCCCC3)N1CCN(c2ccccc2)CC1	none
COc1ccc(OCC(O)CNS(=O)(=O)c2cccs2)cc1 (stereo not given)	none (no result: Vaccinia Venus, VACV mCherry inh)
COc1ccc(C)cc1Nc1n[n+](-c2ccccc2)c(-c2ccc(SC)cc2)s1	Giardia FBPA inh inconclusive, HCV inh inconclusive
COc1ccccc1N1CCN(C(=O)c2ccc(-c3ccc(Cl)cc3)o2)CC1	HCV inh 3.2µM (no result: Giardia FBPA inh, Vaccinia Venus, VACV mCherry inh)
N/C(=N\OC(=O)c1ccccc1F)c1cccc([N+](=O)[O-])c1	none (no result: Vaccinia Venus, VACV mCherry inh)
O=S(=O)(c1cccc(Br)c1)N1CCN(c2nc(-c3cccs3)nc3ccccc23)CC1	none (no result: Giardia FBPA inh, HCMV antiviral, HCV inh, FMDV antiviral)
COc1ccc(-c2noc3c2-c2nc(-c4ccccc4F)sc2CC3)cc1	HCV inh inconclusive
COc1ccc(-n2ncc3c(NC(C)C)ncnc32)cc1	HCV inh inconclusive (no result: VACV mCherry inh)
Cc1ccc(C)c(SCC(=O)OC/C(O)=C(\C#N)c2nc3ccccc3[nH]2)c1	HCMV antiviral -101.7
CN(C(=O)COC(=O)/C=C/c1ccccc1)C1CCS(=O)(=O)C1 (stereo not given)	none (no result: Giardia FBPA inh, HCV inh)
COc1ccc(CCN2C(=S)NC3CC2(C)Oc2ccc([N+](=O)[O-])cc23)cc1OC (stereo not given)	HCV inh 4.5µM, FMDV antiviral 25µM (no result: Vaccinia Venus, VACV mCherry inh)
CCc1nc(N2CCN(S(=O)(=O)c3ccc(Br)cc3)CC2)c2c(C)c(C)sc2n1	HCV inh 12.6µM (no result: Giardia FBPA inh, FMDV antiviral)
CCC(=O)N1CCc2cc(Br)cc(S(=O)(=O)N3CCCC(C(=O)Nc4ccc(C(C)C)cc4)C3)c21 (stereo not given)	none (no result: Giardia FBPA inh, HCV inh)
COc1cc(NC(=O)C2=C(N3CCOCC3)/C(=C\c3ccc(Cl)cc3Cl)CC2)cc(OC)c1OC	VACV mCherry inh inconclusive, HCV inh inconclusive, FMDV antiviral 14µM
CC(=O)O[C@H]1C[C@H](O[C@H]2[C@@H](O)C[C@H](O[C@H]3[C@@H](O)C[C@H](O[C@H]4CC[C@@]5(C)[C@H](CC[C@@H]6[C@@H]5C[C@@H](O)[C@]5(C)[C@@H](C7=CC(=O)OC7)CC[C@]65O)C4)O[C@@H]3C)O[C@@H]2C)O[C@H](C)[C@H]1O[C@@H]1O[C@H](CO)[C@@H](O)[C@H](O)[C@H]1O	Vaccinia Venus 2.5µM, VACV mCherry inh inconclusive, FMDV antiviral inconclusive (no result: Giardia FBPA inh, HCMV antiviral, HCV inh)
Cn1c(=O)c2nc3ccc(NC(=O)C(F)(F)F)cc3nc2n(C)c1=O	none (no result: Giardia FBPA inh, HCV inh)
CC(C)C[C@H]1COc2cc(NCCCN3CCOCC3)ccc2S(=O)(=O)N1	none (no result: Giardia FBPA inh, Vaccinia Venus, VACV mCherry inh, HCV inh, FMDV antiviral)
